Measurements taken from PubChem BioAssay.
Activity calls are given as the source filed them. Unless noted, the rule behind the calls is not given here.

Assays:
[1] = compounds binding Alexa647 anti-His antibody – biochemical, small-molecule microarray, 635 nm fluorescence, artefact control for SMM control protein annotation, primary screen (AID 1128); details: higher = more signal;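 note: score merges feature fluorescence with signal-to-noise for each printed compound spot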
[2] = tested on: Human papillomavirus type 1a E7 protein (residues 1-88); test: HPV1a E7 small-molecule binders, primary screen, biochemical, small-molecule microarray, residues 1-88, 635 nm (AID 1129); details: small-molecule microarray binding, fluorescence 635 nm; higher = more signal
[3] = molecular target: Focal adhesion kinase 1 (Homo sapiens) (UniProt Q05397); test: PTK2 protein binding on printed compound slides – biochemical, small-molecule microarray, 635/667 nm fluorescence, BSA, DTT, primary screen (AID 1130); details: 635 nm fluorescence, higher = more signal;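 note: composite of spot emission at 667 nm and signal to noise over triplicate slides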
Focal adhesion kinase 1 (Homo sapiens), sequence (Q05397 whole entry, looked up): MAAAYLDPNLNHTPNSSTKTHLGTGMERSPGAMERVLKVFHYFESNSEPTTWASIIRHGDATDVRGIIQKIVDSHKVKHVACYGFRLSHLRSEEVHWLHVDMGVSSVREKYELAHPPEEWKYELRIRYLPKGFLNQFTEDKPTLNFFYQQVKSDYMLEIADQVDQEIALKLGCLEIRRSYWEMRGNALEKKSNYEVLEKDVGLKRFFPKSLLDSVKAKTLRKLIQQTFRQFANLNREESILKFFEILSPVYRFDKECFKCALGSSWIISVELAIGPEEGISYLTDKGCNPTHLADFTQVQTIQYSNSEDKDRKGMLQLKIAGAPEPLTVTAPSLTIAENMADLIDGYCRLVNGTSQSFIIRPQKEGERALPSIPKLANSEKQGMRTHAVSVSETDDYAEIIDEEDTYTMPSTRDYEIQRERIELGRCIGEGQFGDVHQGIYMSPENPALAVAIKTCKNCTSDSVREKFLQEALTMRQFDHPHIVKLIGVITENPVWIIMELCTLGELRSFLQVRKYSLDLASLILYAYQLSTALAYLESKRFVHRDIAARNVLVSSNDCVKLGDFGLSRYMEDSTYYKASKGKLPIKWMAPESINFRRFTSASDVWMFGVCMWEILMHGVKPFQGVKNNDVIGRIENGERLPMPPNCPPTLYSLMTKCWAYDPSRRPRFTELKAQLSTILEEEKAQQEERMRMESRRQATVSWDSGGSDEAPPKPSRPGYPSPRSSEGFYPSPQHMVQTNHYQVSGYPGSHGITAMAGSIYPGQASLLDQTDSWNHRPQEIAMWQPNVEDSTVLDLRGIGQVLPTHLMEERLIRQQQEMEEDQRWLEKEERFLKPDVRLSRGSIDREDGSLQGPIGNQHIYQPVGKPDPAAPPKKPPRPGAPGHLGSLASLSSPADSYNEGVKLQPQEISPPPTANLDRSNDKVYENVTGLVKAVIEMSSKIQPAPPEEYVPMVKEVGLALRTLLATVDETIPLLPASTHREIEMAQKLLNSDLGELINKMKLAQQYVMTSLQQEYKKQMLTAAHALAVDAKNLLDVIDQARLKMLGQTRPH

[4] = tested on: Fibrinogen (Alexa647-labelled); test: Alexa647-fibrinogen binding to printed small molecules – biochemical, small-molecule microarray, 635/667 nm fluorescence, artefact control for SMM control-protein annotation, profiling panel (AID 1131); details: fibrinogen-A647 binding fluorescence, higher = more signal;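 note: z-score merges 667 nm fluorescence with per-spot signal-to-noise over triplicate slides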
[5] = molecular target: Follistatin (Homo sapiens) (UniProt P19883); test: FST protein binding to printed compounds – biochemical, small-molecule microarray, 635/667 nm fluorescence, primary screen (AID 1132); details: 635 nm fluorescence, higher = more signal
Follistatin (Homo sapiens), sequence (P19883 whole entry, looked up): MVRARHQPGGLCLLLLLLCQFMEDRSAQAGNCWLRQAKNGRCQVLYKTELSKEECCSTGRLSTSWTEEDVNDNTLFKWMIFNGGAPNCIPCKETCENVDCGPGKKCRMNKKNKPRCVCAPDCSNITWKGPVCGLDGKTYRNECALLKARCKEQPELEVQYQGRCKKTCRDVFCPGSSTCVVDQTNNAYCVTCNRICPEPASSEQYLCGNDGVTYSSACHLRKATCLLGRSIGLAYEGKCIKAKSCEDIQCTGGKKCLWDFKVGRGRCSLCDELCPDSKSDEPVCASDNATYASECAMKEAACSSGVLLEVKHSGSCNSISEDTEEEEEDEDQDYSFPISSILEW

[6] = molecular target: Fibroblast growth factor 2 (Homo sapiens) (UniProt P09038); test: basic fibroblast growth factor binding to printed compounds – biochemical, small-molecule microarray, 635/667 nm fluorescence, primary screen (AID 1133); details: FGF2, fluorescence 635/667, higher = more signal
Fibroblast growth factor 2 (Homo sapiens), sequence (P09038 whole entry, looked up): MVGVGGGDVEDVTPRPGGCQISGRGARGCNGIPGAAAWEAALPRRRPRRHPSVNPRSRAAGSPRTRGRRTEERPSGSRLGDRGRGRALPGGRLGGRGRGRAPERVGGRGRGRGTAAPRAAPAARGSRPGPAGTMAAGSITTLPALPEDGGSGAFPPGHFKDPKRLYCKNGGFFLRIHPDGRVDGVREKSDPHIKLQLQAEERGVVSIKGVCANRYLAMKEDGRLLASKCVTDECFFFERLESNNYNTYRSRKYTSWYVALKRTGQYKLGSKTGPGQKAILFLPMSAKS

[7] = JC-1 mitochondrial potential readout, lung cancer cells – cell-based, A549, JC-1 fluorescence, basal, 24 h, 100 nL, profiling panel (AID 1138); details: higher = more signal;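 note: A549 lung adenocarcinoma cells under basal conditions with no added stimulus; test concentration not given here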
Lefty1 = Lefty1 protein binding to printed compounds – biochemical, small-molecule microarray, 635/667 nm fluorescence, primary screen (AID 1139); details: fluorescence 635/667, higher = more signal
[8] = tested on: wheat germ agglutinin (Triticum aestivum), Alexa647-labelled; test: Alexa647-WGA lectin binding to printed small molecules – biochemical, small-molecule microarray, 635/667 nm fluorescence, artefact control for SMM control-protein annotation, profiling panel (AID 1140); details: WGA-A647 binding, 635 nm fluorescence, higher = more signal;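 note: score merges 667 nm feature emission with signal to noise over triplicate slides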
[9] = molecular target: Luciferin 4-monooxygenase (Photinus pyralis) (UniProt P08659); test: inhibition of purified Photinus pyralis luciferase – biochemical, luminescence, purified enzyme, 2006 set, primary screen (AID 1141); details: purified firefly luciferase, SteadyGlo luminescence, 30 min; higher = more signal, called active from +8 up or from −8 down;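 note: cell-free assay with purified firefly luciferase at 100 ng per well in PBS; test concentration not given here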
Luciferin 4-monooxygenase (Photinus pyralis), sequence (P08659 whole entry, looked up): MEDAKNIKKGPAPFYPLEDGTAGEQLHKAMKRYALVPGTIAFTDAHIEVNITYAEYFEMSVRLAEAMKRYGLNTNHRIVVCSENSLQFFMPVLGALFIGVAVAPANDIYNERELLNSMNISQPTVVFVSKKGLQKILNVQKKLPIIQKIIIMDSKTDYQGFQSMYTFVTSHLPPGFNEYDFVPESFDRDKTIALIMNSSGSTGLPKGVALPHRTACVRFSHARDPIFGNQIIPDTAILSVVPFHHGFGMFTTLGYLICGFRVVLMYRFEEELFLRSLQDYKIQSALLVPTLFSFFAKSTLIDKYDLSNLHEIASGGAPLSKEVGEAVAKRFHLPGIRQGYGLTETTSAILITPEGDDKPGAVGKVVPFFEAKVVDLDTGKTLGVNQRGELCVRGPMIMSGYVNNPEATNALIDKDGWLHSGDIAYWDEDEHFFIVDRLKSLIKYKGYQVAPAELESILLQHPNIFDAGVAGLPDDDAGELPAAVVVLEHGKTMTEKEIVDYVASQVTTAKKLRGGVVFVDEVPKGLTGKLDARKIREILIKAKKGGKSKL

[10] = tested on: Wnt5a (protein binding on small-molecule microarray); test: small molecules binding Wnt5a protein – biophysical, small-molecule microarray, 635/667 nm fluorescence, primary screen (AID 1142); details: 635 nm fluorescence, higher = more signal;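 note: fluorescence read at 667 nm with signal to noise per printed feature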
[11] = ATP-based viability of Huh7 replicon cells – cell-based, CellTiter-Glo luminescence, basal, 48 h, cytotoxicity control for HCV replication inhibitor project, primary screen (AID 1143); details: higher = more signal, called active from +8 up or from −8 down;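 note: Huh7 hepatoma cells carrying a hepatitis C replication reporter with no stimulus; test concentration not given here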
[12] = Pseudomonas biofilm growth suppression – PAO1 strain, BacTiter-Glo luminescence, LB-PBS, primary screen (AID 1144); details: P. aeruginosa PAO1 biofilm, 12 h, higher = more signal
[13] = basal CRE-LacZ reporter activity in PC12 – cell-based, unstimulated, primary screen (AID 1145); details: no forskolin, luminescence, 4.5 h, higher = more signal, called active from +8 up or from −8 down
[14] = forskolin-driven CRE-LacZ activity in PC12 – cell-based, CRE-LacZ reporter, forskolin-stimulated, primary screen (AID 1146); details: luminescence, 4.5 h, higher = more signal, called active from +8 up or from −8 down;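 note: PC12 cells with 6xCRE LacZ reporter stimulated by forskolin 10 µM; beta-galactosidase reporter signal reflecting CREB driven transcription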
[15] = molecular target: Streptavidin (Streptomyces avidinii) (UniProt P22629); test: compounds binding control protein streptavidin – biophysical, small-molecule microarray, 635/667 nm fluorescence, artefact control for SMM compound annotation, primary screen (AID 1147); details: higher = more signal;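 note: signal reflects streptavidin binding to arrayed compounds as a control protein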
Streptavidin (Streptomyces avidinii), sequence (P22629 whole entry, looked up): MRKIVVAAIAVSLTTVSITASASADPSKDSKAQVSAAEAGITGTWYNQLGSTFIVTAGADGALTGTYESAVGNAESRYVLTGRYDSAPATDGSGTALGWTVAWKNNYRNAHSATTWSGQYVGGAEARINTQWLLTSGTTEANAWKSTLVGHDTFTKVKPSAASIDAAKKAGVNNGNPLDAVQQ

[16] = probe aInhba binding on compound microarray – biochemical, small-molecule microarray, 635/667 nm fluorescence, primary screen (AID 1148); details: higher = more signal;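 note: score merges 667nm spot fluorescence with signal-to-noise for antibody binding to printed compounds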
Torsin-1A (Homo sapiens) [17] = molecular target: Torsin-1A (Homo sapiens) (UniProt O14656); test: TOR1A wild-type binding on microarray – cell lysate, small-molecule microarray, lysate, 635/667 nm, primary screen (AID 1149); details: COS7 hTOR1A-WT lysate, 635 nm fluorescence, higher = more signal
Torsin-1A (Homo sapiens), sequence (O14656 whole entry, looked up): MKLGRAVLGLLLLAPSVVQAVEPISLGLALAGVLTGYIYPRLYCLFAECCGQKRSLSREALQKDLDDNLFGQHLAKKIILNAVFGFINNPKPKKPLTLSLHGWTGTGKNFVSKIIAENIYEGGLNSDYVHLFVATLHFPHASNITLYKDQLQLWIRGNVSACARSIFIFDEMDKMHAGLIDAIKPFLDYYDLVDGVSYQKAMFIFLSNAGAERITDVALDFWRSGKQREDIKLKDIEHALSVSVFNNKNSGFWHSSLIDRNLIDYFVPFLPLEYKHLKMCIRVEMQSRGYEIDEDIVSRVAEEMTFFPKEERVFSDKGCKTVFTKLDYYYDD

Torsin-1A (Homo sapiens) [18] = molecular target: Torsin-1A (Homo sapiens) (UniProt O14656); test: torsin A mutant lysate binding on microarrays – cell lysate, small-molecule microarray, COS7 lysate, 635/667 nm fluorescence, primary screen (AID 1150); details: COS7 hTOR1A mutant lysate, 635 nm fluorescence, higher = more signal;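 note: score pools 667 nm emission and signal to noise measuring lysate protein binding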
[19] = tested on: Sonic hedgehog protein (Shh); test: Sonic hedgehog microarray binding compounds – biochemical, small-molecule microarray, 635/667 nm fluorescence, primary screen (AID 1151); details: 635 nm fluorescence, higher = more signal;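 note: Shh protein binding to compounds spotted on small-molecule microarray slides; score combines spot fluorescence intensity with signal-to-noise across triplicate slides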

Row | SMILES | composite z-score [1] | composite z-score [2] | composite z-score [3] | composite z-score [4] | composite z-score [5] | composite z-score [6] | z-score [7] | composite z-score (Lefty1) | composite z-score [8] | z-score [9] | composite z-score [10] | z-score [11] | z-score [12] | z-score [13] | z-score [14] | composite z-score [15] | composite z-score [16] | composite z-score (Torsin-1A (Homo sapiens) [17]) | composite z-score (Torsin-1A (Homo sapiens) [18]) | composite z-score [19]
1 | CO[C@H]1O[C@H](CO)[C@@H](OC(=O)Nc2ccccc2-c2ccccc2)[C@H](OC(=O)Nc2ccc3c(c2)OCO3)[C@@H]1OC(=O)Nc1ccc2c(c1)OCO2 | 0.971 | 1.27 | 0.485 | 0.991 | 1.24 | 0.853 | 1.56 | 1.16 | 0.412 | -7.93 (inactive) | 0.25 | -2.72 (inactive) | 0.233 (inactive) | 0.792 (inactive) | -1.52 (inactive) | 0.282 | 0.361 | 0.388 | 1.41 | 0.91
2 | COCCOC(=O)N1C(=O)[C@@]2(c3cc(C#CCNC(N)=O)ccc31)[C@H](C(=O)N1CCCCCCC1)[C@H]1C(=O)O[C@H](c3ccccc3)[C@H](c3ccccc3)N1[C@@H]2c1ccc(O)cc1 | -0.269 | 1 | 0.478 | 0.391 | 1.4 | 1.24 | -0.606 | 0.742 | 0.128 | -0.352 (inactive) | 0.233 | -0.204 (inactive) | 0.942 (inactive) | -0.0526 (inactive) | -0.333 (inactive) | 0.399 | -0.101 | 0.266 | 0.216 | 1.12
3 | O=C1O[C@@H](c2ccccc2)[C@@H](c2ccccc2)N2[C@@H](c3ccc(O)cc3)[C@]3(C(=O)Nc4ccccc43)[C@@H](C(=O)Nc3nc4ccccc4s3)[C@H]12 | 1.07 | 1.18 | 0.708 | 0.975 | 1.2 | 0.398 | -2.38 | 0.745 | 0.634 | -1.1 (inactive) | 1.09 | -4.19 (inactive) | -1.87 (inactive) | 0.389 (inactive) | -0.0768 (inactive) | 0.243 | -0.128 | 0.0151 | 0.325 | 0.183
4 | C=CC1c2cc(O)c(OC)cc2CCN1Cc1sc2ccccc2c1Cl (stereo not given) | 0.13 | 0.696 | -0.025 | 0.863 | 1.28 | -0.416 | -0.68 | 0.188 | 0.983 | -0.707 (inactive) | 0.252 | -3.81 (inactive) | 1.39 (inactive) | -0.114 (inactive) | 1.7 (inactive) | 1.57 | -0.295 | -0.425 | 0.257 | -0.0808
5 | COc1cc(CO)cc(I)c1O[C@H]1C=C(C(=O)NCCO)C[C@@H](NCc2ccccc2F)[C@@H]1O | 0.271 | 1.17 | 0.0691 | 0.124 | 0.347 | 0.974 | 1.72 | 1.19 | 0.278 | -0.0791 (inactive) | -0.145 | -0.466 (inactive) | -0.251 (inactive) | 9.26 (active) | -1.22 (inactive) | -0.0401 | -0.128 | 0.235 | -0.175 | 0.485
6 | CCOC(=O)C1=CC[C@@H](c2ccccc2C(F)(F)F)N(S(=O)(=O)c2ccc(C)cc2)C1 | 1.62 | 1.18 | 0.406 | 0.836 | 0.877 | 0.633 | 1.9 | -0.356 | 0.989 | 0.515 (inactive) | 0.658 | -5.24 (inactive) | -0.0874 (inactive) | 0.238 (inactive) | -0.596 (inactive) | 0.867 | 0.693 | -0.117 | 2.07 | 0.0555
7 | O=C(N1CCCCC1)[C@@]1(Cc2ccccc2)COC(c2ccc(OCCCO)cc2)=N1 | 1.85 | 1.2 | 0.195 | 0.96 | 0.475 | 1.3 | 1.22 | -0.211 | 1.12 | -0.117 (inactive) | 1.03 | -2.49 (inactive) | 0.496 (inactive) | -0.128 (inactive) | -0.628 (inactive) | 0.85 | 0.322 | 0.442 | 0.67 | 0.934
8 | COc1ccc(NN2C(C(O)c3ccco3)C=CC3C(=O)N(C4CCCCC4)C(=O)C32)cc1 (stereo not given) | 1.04 | 1.22 | 0.653 | 0.936 | 1.25 | 0.484 | 0.265 | 0.655 | 1.19 | -0.358 (inactive) | 0.495 | -0.829 (inactive) | -0.522 (inactive) | 0.323 (inactive) | 0.565 (inactive) | 0.965 | 0.0471 | 0.95 | 1.1 | 1.28
9 | COCCCNC(=O)[C@]1(CCC(=O)OC(C)(C)C)N=C(c2ccc(OCCCO)cc2)O[C@@H]1c1ccccc1 | 3.52 | 1.26 | 0.807 | 0.272 | 1.21 | -0.0959 | 0.229 | -0.989 | 1.12 | -0.127 (inactive) | 0.163 | 0.11 (inactive) | 1.2 (inactive) | 0.699 (inactive) | -0.625 (inactive) | 0.172 | 0.346 | 1.11 | 2.06 | -1.52
10 | C=CCOC(=O)[C@H]1[C@@H]2C(=O)O[C@@H](c3ccccc3)[C@@H](c3ccccc3)N2[C@@H](c2ccc(OCCOC(=O)[C@H]3C[C@H]4C(=O)N[C@@H](CCCC[N+](C)(C)C)C(=O)N4[C@H]3c3cccc(OCCO)c3)cc2)[C@]12C(=O)Nc1ccc(I)cc12 | 1.21 | 0.915 | 0.293 | 0.82 | 1.34 | 1.7 | -1.45 | 0.761 | 0.19 | -0.678 (inactive) | 0.419 | -0.587 (inactive) | -1.08 (inactive) | 0.415 (inactive) | -0.0044 (inactive) | -0.0117 | -0.13 | 0.485 | 0.29 | 1.03
